Screening data deposited in PubChem BioAssay by several laboratories.
This is a sample that favours compounds with a hit; in the whole collection about 2.6% have one here.
PfM18AAP inh = blocks P. falciparum M18 aspartyl aminopeptidase; recombinant PfM18AAP, H-Glu-NHMec fluorogenic cleavage; inhibition, % at 7.35 µM; 1.2% of 290,000 active; AID 1822;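 active means inhibition above the campaign mean inhibition over all tested compounds plus 3 SD, cut at about 28% in these data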
ABHD5 PLIN5 PPI = inhibitors of human ABHD5-perilipin-5 interaction. AID 602281. Split G. princeps luciferase complementation, luminescence, 4 h. Q00G26+Q8WTS1. 0.78% of 360,000 active. inhibition, % at 4 µM;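 active means inhibition above the mean inhibition across every tested compound plus 3 SD, cut at about 22% in these data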
Rce1 inhib = blocks yeast Ras-converting enzyme; Q03530; yeast membranes, quenched prenylated peptide cleavage fluorescence; calls only; 0.27% of 290,000 active; AID 2563;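 active means fall in fluorescence gain of 50% or more versus controls, with final raw signal at or below 3038400; inconclusive means same 50% fall but final raw signal above 3038400; inactive means fall in fluorescence gain under 50%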
Target sequence (Q03530 whole entry, looked up): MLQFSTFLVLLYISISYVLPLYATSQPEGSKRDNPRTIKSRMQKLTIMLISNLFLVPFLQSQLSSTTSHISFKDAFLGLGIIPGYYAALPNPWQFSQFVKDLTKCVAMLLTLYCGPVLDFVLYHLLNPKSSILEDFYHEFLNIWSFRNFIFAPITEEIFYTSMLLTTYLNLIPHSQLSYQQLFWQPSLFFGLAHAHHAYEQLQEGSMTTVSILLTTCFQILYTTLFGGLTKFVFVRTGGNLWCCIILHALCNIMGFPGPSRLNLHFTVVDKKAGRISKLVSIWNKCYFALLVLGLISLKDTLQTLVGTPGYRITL
Exocytosis inh = blocks lytic granule exocytosis. inhibition, % at 10 µM. TALL-104 LAMP-1 surface exposure, flow cytometry; cells stimulated with thapsigargin and PMA. AID 651702. 0.66% of 360,000 active;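 active means inhibition above about 55%, limit read from the data; inconclusive means no clear call, values can overlap the other calls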
Platelet DG rel = platelet dense granule release activity; inhibition, %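 (compounds screened at 7.5 µM in platelet-rich plasma)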; human platelet-rich plasma, SFLLRN dense granule ATP release, luminescence; 0.22% of 300,000 active;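 active means mean replicate score, as percent of positive control, at or above 50; inconclusive means mean below 50 but at least one replicate at or above 50; inactive means mean and every replicate below 50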
Hits are given with their value; 0 = inactive; ? = inconclusive; - = no result shown; + = active, no number; ! = not active in a repeat.

SMILES	PfM18AAP inh	ABHD5 PLIN5 PPI	Rce1 inhib	Exocytosis inh	Platelet DG rel
Cc1cccc(CN2C(=O)/C(=C\c3ccc(C(=O)NCCN4CCOCC4)cc3)Sc3ccccc32)c1	0	0	0	0	0
COCc1cc(C)n(CC(=O)NCc2ccccc2)c(=O)c1C#N	0	0	+	0	0
FC(F)(F)c1ccccc1/C=N/n1c(COc2ccccc2)n[nH]c1=S	28	0	0	0	0
O=C1c2ccccc2C(Nc2ccc(F)c(Cl)c2)N1Cc1ccco1 (configuration not stated)	0	0	0	0	0
CCOC(=O)c1c(CSC(=N)N)n(C)c2cc(Br)c(OC(C)=O)cc12	0	0	0	0	0
COC(=O)c1ccc(C(=O)OC)c(NC(=O)N2c3ccccc3Sc3ccccc32)c1	0	0	0	0	0
CC(C)Cc1nc2oc3c(Cl)ncnc3c2c2c1CCC2	0	0	0	0	0
O=C(Nc1c[nH]c(=O)[nH]c1=O)c1ccccc1Cl	0	0	0	0	0
CC(C)Oc1ccccc1C1NC(=O)CCC1[N+](=O)[O-] (configuration not stated)	0	0	0	0	0
O=C(O)C1CCc2sc3[nH]c(=S)n(-c4ccccc4)c(=O)c3c21 (configuration not stated)	31	0	0	0	0
O=S(=O)(Nc1cc2nc3ccccc3nc2n1Cc1ccccc1)c1ccc(Cl)cc1	28	0	0	66	0
O=S(=O)(Nc1nc2ccccc2nc1Cl)c1ccc(F)cc1	0	0	0	0	0
Cc1ccsc1/C=N/NC(=O)c1cccc(S(=O)(=O)Nc2ccccc2Cl)c1	0	0	0	0	0
Cc1cc2n(c(=O)c1C#N)CCCN2c1cccc(Cl)c1	0	0	0	0	0
COc1ccc(Cl)cc1NC(=O)c1cc(S(=O)(=O)N2CCCC2)cn1C	0	0	0	0	63.2
COc1ccccc1C(=O)Nc1c[nH]c(=O)[nH]c1=O	0	0	0	0	95.6
COc1ccc(NC(=S)N2CCc3ccccc3C2)cc1	0	0	0	0	0
COc1ccccc1C(=O)NCCC(=O)Nc1ncccc1C	0	0	0	0	0
Cc1oc(-c2ccccc2Cl)nc1CSc1nc2c(c(=O)[nH]1)CCCC2	0	0	0	0	0
CCOc1ccc2nc(NC(=O)c3ccoc3C)sc2c1	0	0	0	0	69
OCCOCCN1CCN(C2=Nc3ccccc3Sc3ccccc32)CC1	0	22.6!	0	0	0
Nc1c(Cl)cnc(C(Cl)(Cl)Cl)c1Cl	0	0	0	0	0
COc1ccccc1N1CCN(c2ncc(C(=O)N3CCN(c4cccc(Cl)c4)CC3)c3ccccc23)CC1	0	0	+	0	0
O=C(Nn1cnnc1)c1ccncc1	0	0	0	0	0
N#Cc1cccc(C=C(C(=O)c2ccccc2)c2ccccc2)c1	-	22.0	-	0	-
SMILES	PfM18AAP inh	ABHD5 PLIN5 PPI	Rce1 inhib	Exocytosis inh	Platelet DG rel
C[C@@H]1O[C@@H](OC[C@H]2O[C@@H](Oc3c(-c4ccc(O)c(O)c4)oc4cc(O)cc(O)c4c3=O)[C@H](O)[C@@H](O)[C@@H]2O)[C@H](O)[C@H](O)[C@H]1O	64	0	0	0	0
CCCc1cc(=O)oc2c(CN3CCOCC3)c(O)ccc12	0	0	?	0	0
COc1ccccc1-c1nc(-c2ccccn2)no1	0	0	0	0	0
O=C(CC1NCCNC1=O)Nc1ccc2c(c1)OCCO2 (configuration not stated)	0	0	-	0	-
C/C(Cl)=C\Cn1c(O)c(N=NC(N)=S)c2cc(Br)ccc21	0	0	+	0	0
Clc1ccc(N=c2ssnc2Cl)cc1	0	0	0	82	0
O=C(c1ccccc1)c1c2c(cc3sc4ccccc4[n+]13)-c1cccc3cccc-2c13	0	0	-	88	-
O=C(CSc1nnc(-c2cccnc2)o1)Nc1cccc(Cl)c1	0	0	0	0	0
CCOc1ccc2ccccc2c1C(=O)N[C@@H]1C(=O)N2[C@@H]1SC(C)(C)[C@@H]2C(=O)O	0	0	0	0	0
O=c1nc2cccc3c2=c(/c1=C(\O)c1ccccc1)c1ccccc1c3=O	0	0	0	0	0
COc1ccc(OC)c2sc(N(CCCN(C)C)C(=O)CCS(=O)(=O)c3ccccc3)nc12	-	39	0	0	0
CSc1cccc(NC(=O)Nc2ccccc2)c1	0	0	0	0	0
CNC(=O)/C(C#N)=c1\s/c(=C/C(=O)OC)c(=O)n1-c1ccccc1	0	0	0	0	0
COCC1CCN(Cc2cn(Cc3ccccc3)nc2-c2cc3ccccc3o2)CC1	0	0	0	0	0
CC1(C)CC(=O)C2=C(C1)N(CC1CCCO1)C(=O)C2(O)C(F)(F)F (configuration not stated)	0	0	0	80.2	0
CCOC(=O)c1c(NC(=O)CSc2nnc(CNc3ccc(F)cc3)o2)sc(C(C)=O)c1C	0	0	0	0	0
CC(C)(C)c1nnc(N/N=C/c2ccccc2O)n(N)c1=O	51.9	0	0	0	0
Cc1ccc(-c2nc3ccc(Cl)cc3c(=O)n2O)cc1	0	0	0	0	0
Cc1cc(O)c(Sc2ncn[nH]2)cc1NS(=O)(=O)c1ccc(Cl)cc1	-	0	-	0	-
COc1cc(C(=O)Nc2cc(C)nn2-c2ccccc2)cc(OC)c1OC	0	0	0	0	0
COC(=O)c1cccc(/C=N/NC(N)=S)c1O	31	0	0	0	0
N#Cc1ccsc1NC(=O)CN1CCN(c2ccc(O)cc2)CC1	30	0	0	0	0
O=C(CNc1cc(S(=O)(=O)N2CCOCC2)ccc1NCC1CCCO1)Nc1cccc(F)c1 (configuration not stated)	29.1	0	0	0	0
COc1ccc(OC)c(NC(=O)Nc2ccccc2C)c1	0	0	0	0	0
CC(=O)NNC(=O)c1csc(-c2csc(C)n2)n1	0	0	0	0	-
SMILES	PfM18AAP inh	ABHD5 PLIN5 PPI	Rce1 inhib	Exocytosis inh	Platelet DG rel
Cc1nc(N2CCOCC2)c2cc(-c3ccccc3)sc2n1	0	0	+	0	0
CCOC(=O)C1CCCN(C2=NC(=O)/C(=C/c3ccc(O)c(OC)c3)S2)C1 (configuration not stated)	0	0	0	0	0
Cc1ccc(NC(=O)C2=CCN(S(=O)(=O)c3ccc(F)cc3)CC2)cc1	0	0	0	0	0
N#Cc1ccc(N=c2ssnc2Cl)cc1	0	0	0	99!	0
COc1ccc(-c2cn(CCC(=O)NCc3ccc(C)cc3)c(-c3ccncc3)n2)cc1	0	0	0	0	0
C/C(CC(=O)NCc1ccco1)=N\NC(=O)c1ccc([N+](=O)[O-])cc1Cl	0	0	+	0	0
C=CCN1C(=O)C2(NNc3ccccc3O2)c2ccccc21 (configuration not stated)	31	0	0	0	0
Cc1nnsc1C(=O)NNc1ccc(C(C)(C)C)cc1	29	0	0	0	0
CCOc1ccccc1C(=O)N1CCN(c2cccc(Cl)c2)CC1	0	0	0	0	0
CC(=O)c1cccc(NC(=O)CN(C)S(=O)(=O)c2ccc3c(c2)CCC(=O)N3)c1	0	0	0	0	0
O=C(O)CCc1nc2cc(C(F)(F)F)ccc2n(Cc2ccccc2)c1=O	0	0	+	0	0
CC(OC(=O)c1ccc2c(=O)n3c(nc2c1)CCC3)C(=O)NC1CCCCC1C (configuration not stated)	0	0	+	0	0
NS(=O)(=O)c1ccc(N/N=C/c2cn(-c3ccccc3)nc2-c2cccs2)cc1	0	0	+	0	0
